# Source: PubChem
# ERK EGF inh: EGF-driven ERK pathway inhibition; Potency, µM (series often up to 11.5 µM), inactives show top-dose activity change, negative = inhibition, actives largely listed as inhibitors; actives 0.41% (n = 130,000); HEK293-V1b, EGF-stimulated phospho-ERK AlphaScreen; AID 1454;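 also: potency is read from the fitted curve at half-maximal effect; plate controls were stimulated vehicle wells for no effect and unstimulated vehicle basal for full effect; nearly all actives have a fitted effect of over 55% in size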
#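 Phospho-ERK1/2 measured by AlphaScreen (SureFire) after 5 min 25 nM EGF stimulation of V1b-expressing HEK293 cells preincubated 30 min at 37C with titrated compounds; data scaled to DMSO and EGF controls, Hill-fitted AC50.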
# RGS12 GoLoco inh-1: RGS12 GoLoco-Gai1 interaction inhibition; actives 0.44% (n = 230,000); Gai1:RGS12 GoLoco peptide FP, rhodamine, 10 min; Potency, µM (series often up to 61.6 µM), inactives show at the top dose activity, negative = inhibition, usual class: inhibitors; P63096; active = well fitted inhibition curve with a large enough effect, not every such curve was filed as active; inactive = no such curve, though single readings can be large or run the other way; also: potency is read from the fitted curve at half-maximal effect; % is scaled to controls: 0 for no effect and ±100 for the full control effect; nearly all actives have a fitted effect of over 30% in size
# Target sequence (P63096 whole entry, looked up): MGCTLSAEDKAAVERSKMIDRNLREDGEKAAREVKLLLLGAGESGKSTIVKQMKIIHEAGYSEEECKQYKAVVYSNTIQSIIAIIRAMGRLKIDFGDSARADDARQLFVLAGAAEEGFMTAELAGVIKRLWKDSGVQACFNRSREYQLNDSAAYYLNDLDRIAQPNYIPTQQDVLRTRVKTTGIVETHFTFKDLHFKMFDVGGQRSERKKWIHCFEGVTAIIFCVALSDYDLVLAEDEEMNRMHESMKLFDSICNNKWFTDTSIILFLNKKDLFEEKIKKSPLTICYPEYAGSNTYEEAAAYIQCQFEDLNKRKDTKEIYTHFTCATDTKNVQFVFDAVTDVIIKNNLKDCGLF
# CBFb RUNX1 block: blocks binding between human CBF-beta and RUNX1; AlphaScreen CBFb-His/RUNX1-biotin binding, biochemical; Potency, µM (series often up to 59.8 µM), inactives show at the highest dose activity, negative = inhibition, most hits filed as inhibitors; 230,000 tested, under 10 active; also: % of control where 0% means no effect
#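 CBF-beta (His) and RUNX1 (biotin), 30 nM each; 20 min preassociation; + compound, 15 min; + beads 50 ng each (Ni, streptavidin), 90 min; RT; AlphaScreen read.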
# RGS12 GoLoco inh-2: confirmation of human RGS12 GoLoco motif inhibitors; Potency, µM (top dose mostly 57.1 µM), for the others: at the highest dose activity, negative = inhibition, hits mostly inhibitors; Gai1/rhodamine-RGS12 GoLoco peptide fluorescence polarization; shares compounds with RGS12 GoLoco inh-1; actives 50% (n = 110)
# Numbers without * were called inactive; ? = inconclusive; nt = no result shown; ! = not confirmed by another sample; [ ] = remark or other dose. An excerpt weighted towards active compounds, which were near 0.5% of everything screened. Unless noted, calls follow the shape of the dose curve; as a rule, active = well fitted curve in the direction sought with a large enough effect; inconclusive = small, poorly fitted or top-dose-only effect, or another doubt; inactive = no such curve, though single readings can be large; an effect the other way counts as inactive or inconclusive.
SMILES,ERK EGF inh,RGS12 GoLoco inh-1,CBFb RUNX1 block,others
COCCn1c(=O)c(-c2ccc(Cl)cc2)nc2cnc(OCc3ccccc3)nc21,nt,2.1%,nt,
CCOC(=O)c1sc(Nc2nc3c(OC)cccc3s2)cc1C,25.1µM*,28.7%,-3.7%,
CCCCC/C=C\C\C=C/C=C/C=C/[C@@H](SCC(N)C(=O)O)[C@@H](O)CCCC(=O)O (stereo partly specified),4.2%,2.9%,5.1%,
Cc1cc(C)c2c(=O)n(CC(=O)Nc3ccc(Br)c(C)c3)sc2n1,-13.4%[57.5 µM],-25.6%,3.3%,RGS12 GoLoco inh-2=-13.7%
C[C@H]1Cc2c(COc3ccccc3)nc3c(c2CO1)CN(C(=O)C1CC1)CC3,nt,6.9%[14.2 µM],-4.4%[13.1 µM],
Cc1cccc(CNc2ncnc3ccc(-c4ccc(C(=O)N(C)C)cc4)cc23)c1,?,2.4%,nt,
C#CCCCO/N=C1/C[C@@H](O)[C@@H](O)[C@@H]2[C@@H]3C(=O)N(C[C@@H]4CCCO4)C(=O)[C@H]3CC[C@@H]12,nt,nt,-3.2%[13.1 µM],
Nc1cc(N)nc(SCC(=O)Nc2ccc(Br)cc2Cl)n1,nt,6.31µM*,-0.1%,RGS12 GoLoco inh-2=?
CCN(CC)CCCC(C)Nc1c2ccc(Cl)cc2nc2ccc(OC)cc12 (stereo unspecified),3.1%,-19.5%,-17.4%,
O=C(Nc1cccc(Nc2cc(Nc3cccc(C(F)(F)F)c3)ncn2)c1)C1CC1,nt,nt,nt,RGS12 GoLoco inh-2=5.8%
O=C(NCc1ccccc1)[C@]1(C(F)(F)F)C[C@H](CCC2CCCCC2)CCCO1,nt,nt,-0.8%,
Cc1sc2cc3c(c(C(=O)c4ccccc4)[n+]2c1C)-c1cccc2cccc-3c12,7.6%,-10.3%,5.1%,
C/C(=N/n1cnnc1)c1cccnc1,nt,-1.2%,9.4%,
CCCCC[n+]1cccc2c3ccccc3ccc21,22.9%,15.8µM*,1.0%,
COc1ccc(-c2nc(CS(=O)(=O)CC(=O)NCCc3cc(OC)ccc3OC)c(C)o2)cc1,nt,-0.5%,-5.3%,
CC(=O)Nc1c2c3c(cccc3n(C)c1=O)C(=O)c1ccccc1-2,nt,-2.0%,-5.6%,
N#CCCCS(=O)(=O)c1ccccc1,2.1%,-2.3%,11.0%,
CCOC(=O)c1c(C)[nH]c(C(=O)COC(=O)c2oc3ccccc3c2C)c1C,nt,-0.4%,6.6%,
CCC(C(=O)C(C)C(O)C(C)CCc1ccc(C)c(O)c1C(=O)O)C1OC(CC)(C2CC[C@@](O)(CC)C(C)O2)CC1C (stereo partly specified),-5.7%,12.6%,13.5%,
COc1nc(N)nc2c1ncn2[C@@H]1C[C@H](O)[C@@H](CO)O1,nt,-6.6%[14.2 µM],nt,
C=CC[C@@H]1C=C[C@@H](O/N=C\[C@@H](OC)[C@H](C)/C=C\CC(=O)OC)[C@@H](CO)O1,nt,nt,-14.6%[13.1 µM],
O=[N+]([O-])c1ccc2c(c1Nc1ccccc1)=NC1(CCCCC1)N=2,nt,63.7%,-24.2%,
Cc1ccc(-c2nnc(SCC(=O)NCC3CCCO3)n2C)cc1 (stereo unspecified),nt,10.5%,2.7%,
NC(=O)NC1NC(=O)NC1=O (stereo unspecified),0.0%,17.8µM*!,12.9%,RGS12 GoLoco inh-2=?
Cn1c(SCC(=O)Nc2ccc3c(c2)oc2ccccc23)nnc1-c1ccccc1,nt,3.55µM*,7.2%,RGS12 GoLoco inh-2=7.94µM*
SMILES,ERK EGF inh,RGS12 GoLoco inh-1,CBFb RUNX1 block,others
Cc1n(CC(O)COCc2ccccc2)c2ccccc2[n+]1C (stereo unspecified),nt,8.91µM*,-0.9%,RGS12 GoLoco inh-2=12.6µM*
CC(C)=CCC/C(C)=C/CO/N=C1/C[C@@H](O)[C@@H](O)[C@@H]2[C@@H]3C(=O)N(c4cccc(Oc5ccccc5)c4)C(=O)[C@H]3CC[C@H]12,nt,nt,8.1%[13.1 µM],
COc1ccc(-c2csc(NC(=O)c3ccccc3C(=O)O)n2)cc1,4.8%,3.1%,18.7%,
O=C(CSCc1ccccc1)N/N=C/c1ccc(OCC(=O)N2CCCCC2)cc1,-3.4%,-5.2%,-0.1%,RGS12 GoLoco inh-2=5.5%
CN1/C(=C\C=O)C(C)(C)c2ccccc21,2.9%,118.2%,8.2%,
O=C(c1ccccc1)c1c2c(cc3sc4ccccc4[n+]13)-c1cccc3cccc-2c13,-0.1%,1.26µM*,?,
Cc1ccc2nc(NCCN)c3ncc(C)n3c2c1,nt,nt,6.3%,
Cc1ccc(-c2c(C3C4C=CCCC4(C)C(=O)N3Cc3ccccc3)ccc3ccccc23)cc1 (stereo unspecified),nt,nt,-5.7%,
CC1(Cn2ccnn2)[C@H](C(=O)O)N2C(=O)C[C@H]2S1(=O)=O (stereo partly specified),nt,5.6%,4.7%,
CN=C1N[C@H](c2ccccc2)N(c2ccccc2)S1,-17.3%,5.62µM*,9.4%[21.7 µM],RGS12 GoLoco inh-2=12.6µM*
COc1ccc(CSCC(=O)N/N=C/c2ccc(OCC(=O)N3CCCCC3)cc2)cc1,nt,3.55µM*,4.6%,RGS12 GoLoco inh-2=?
CCC(C)NC(=O)Nc1ccc(Br)cc1 (stereo unspecified),-1.2%,-2.7%,6.5%,
CCOc1ccccc1C(=O)Nc1nnc(COC)s1,-4.9%,50.1µM*,-7.5%,
CC(=O)Nc1nc(CC(C)C)cc(-c2ccccc2)c1C#N,-2.1%[57.5 µM],-1.5%,-2.9%,
Cc1[nH]c2ccccc2c1C(=O)CN1CCN(C2CCCCC2)CC1,nt,1.78µM*,7.1%,RGS12 GoLoco inh-2=?
CN(C)c1ccc(/C=C/c2cccc[n+]2[O-])cc1,2.8%[57.5 µM],-12.7%,0.1%,
O=C(O)c1cc(Cl)cc(Cc2cc(Cl)cc(C(=O)O)c2O)c1O,nt,3.4%[14.2 µM],nt,
CCn1c(SCC(=O)N(C(C)C)C(C)C)nnc1-c1cc2ccccc2cc1O,nt,3.16µM*,-5.3%,RGS12 GoLoco inh-2=?
CC[C@H](C)[C@@H](NC(=O)O[C@@H]1Cc2cc(Br)ccc2O[C@H]1c1cccc(OC)c1)C(=O)OC,-7.7%,-4.6%,1.6%,
Cc1ccc(C)n1-c1ccc(N2CCOCC2)c([N+](=O)[O-])c1,-4.5%[57.5 µM],-6.2%,20.7%,
N#Cc1ccc(CS(=O)(=O)c2nnnn2-c2ccccc2)cc1,-1.7%,0.8%,-4.7%,
CCc1c(C)sc(NC(=S)Nc2nc(C)cc(C)n2)c1C(=O)OC,-1.5%,18.6%,15.3%,
CCCn1c(C)nc2c(N3CCOCC3)nc(C)nc21,1.8%,-0.8%,2.0%,
Cc1ccc(C(=O)C[n+]2cccc3ccccc32)cc1,nt,43.3%,8.0%,
O=C(O)CCc1c(C(=O)O)[nH]c2cc(Cl)cc(Cl)c12,nt,nt,18.9%,
COc1ccc2c(c1)c1ccc3c(c1n2C)C(=O)C=CC3=O,31.6µM*,-28.0%,?,
COC(=O)c1ccc(O)cc1,nt,-81.6%,10.8%,
